Results filed as inconclusive are left out. Where a call stands in place of a potency, no number is given. Activity calls are given as the source filed them. Unless noted, calls come from the whole dose curve; as a rule, active = well fitted curve in the direction sought with a large enough effect in the repeat runs; inconclusive = weak or mixed curves; inactive = no such curve, though single readings can be large; an effect the other way counts as inactive or inconclusive.
What was measured:
[1] = qHTS assay to identify small molecule agonists of the estrogen receptor alpha (ER-alpha) signaling pathway in the presence of an antagonist - cell viability counter screen (AID 1259386);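 note: cells exposed to compounds for 22 h at 37 °C before the viability read; nearly all actives have a fitted effect of over 30% in size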; note: potency is the fitted concentration of half-maximal effect
How it was run: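 Using estrogen-depleted VM7Luc4E2 cells, the 15-concentration compound series was applied together with 10.0nM ICI-182,780 and incubated 22hr at 37C/5% CO2. Cell viability was then scored by CellTiter-Fluor.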

[2] = target: Progesterone receptor (Homo sapiens) (UniProt P06401); assay: qHTS assay to identify small molecule agonists of the progesterone receptor (PR) signaling pathway (AID 1346784; calls by dose curve; note: nearly all actives have a fitted effect of over 30% in size)
Progesterone receptor (Homo sapiens), sequence (P06401 whole entry, looked up): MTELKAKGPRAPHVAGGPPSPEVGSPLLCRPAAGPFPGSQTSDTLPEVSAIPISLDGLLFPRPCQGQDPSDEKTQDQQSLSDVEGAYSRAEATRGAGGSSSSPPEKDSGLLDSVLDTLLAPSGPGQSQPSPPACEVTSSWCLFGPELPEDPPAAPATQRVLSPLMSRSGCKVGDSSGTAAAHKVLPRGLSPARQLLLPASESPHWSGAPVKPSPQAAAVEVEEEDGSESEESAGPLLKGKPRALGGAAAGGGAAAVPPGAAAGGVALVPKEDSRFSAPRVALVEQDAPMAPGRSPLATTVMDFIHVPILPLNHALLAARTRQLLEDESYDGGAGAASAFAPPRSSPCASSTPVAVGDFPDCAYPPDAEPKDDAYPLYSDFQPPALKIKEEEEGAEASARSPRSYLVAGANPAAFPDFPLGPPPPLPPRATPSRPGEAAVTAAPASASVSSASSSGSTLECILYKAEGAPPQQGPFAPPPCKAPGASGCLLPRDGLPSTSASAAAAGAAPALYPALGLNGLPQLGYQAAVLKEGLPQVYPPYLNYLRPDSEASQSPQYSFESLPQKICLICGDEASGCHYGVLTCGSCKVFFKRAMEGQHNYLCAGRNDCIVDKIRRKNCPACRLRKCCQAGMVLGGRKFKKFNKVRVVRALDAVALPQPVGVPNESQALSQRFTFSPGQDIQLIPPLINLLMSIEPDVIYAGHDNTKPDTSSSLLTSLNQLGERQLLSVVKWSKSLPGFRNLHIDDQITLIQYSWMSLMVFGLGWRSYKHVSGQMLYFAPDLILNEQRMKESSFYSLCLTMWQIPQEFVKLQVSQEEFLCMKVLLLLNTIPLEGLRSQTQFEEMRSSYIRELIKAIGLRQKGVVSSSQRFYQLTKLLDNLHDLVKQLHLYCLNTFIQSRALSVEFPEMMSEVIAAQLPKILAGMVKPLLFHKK
How it was run: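 Fluorescence from LiveBLAzer B/G FRET substrate cleavage (2 hr, RT) reported PR activation in PR-UAS-bla HEK 293T cells treated 16 hr at 37C/5% CO2 with compounds; medium contained 2% charcoal-stripped FBS.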

[3] = target: Progesterone receptor (Homo sapiens) (UniProt P06401); assay: qHTS assay to identify small molecule antagonists of the progesterone receptor (PR) signaling pathway (AID 1346795; active = well fitted inhibition curve with a large enough effect in the signal ratio in the repeat runs, not every such curve was filed as active; the % refers to the signal ratio; note: potency is the fitted concentration of half-maximal effect)
How it was run: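 Fluorescence intensity measured 2 hr after adding beta-lactamase FRET substrate to PR-UAS-bla HEK293T cells that had been co-treated 16 hr with compound and 1 nM R5020 (final concentration) in 2% charcoal-stripped FBS.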

[4] = qHTS assay to identify small molecule antagonists of the progesterone receptor (PR) signaling pathway - cell viability counter screen (AID 1346798); note: nearly all actives have a fitted effect of over 50% in size; note: potency is the fitted concentration of half-maximal effect
How it was run: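 CellTiter-Glo luminescence; PR-UAS-bla HEK293T, 3,000 cells/well; compound + R5020, 16 hr, 37C/5% CO2; 30 min RT before read.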

[5] = qHTS assay to identify small molecule agonists of the progesterone receptor (PR) signaling pathway - cell viability counter screen (AID 1346799; calls by dose curve; note: nearly all actives have a fitted effect of over 45% in size; note: potency is the fitted concentration of half-maximal effect)
How it was run: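 In parallel with the beta-lactamase readout, cytotoxicity toward PR-UAS-bla HEK293T cells was measured by CellTiter-Glo luminescence following 16 hr compound incubation in 2% charcoal-stripped FBS medium.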

[6] = qHTS assay to identify small molecule antagonists of the TGF-beta/Smad signaling pathway - cell viability counter screen (AID 1346824); note: nearly all actives have a fitted effect of over 50% in size
How it was run: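 SBE-bla HEK 293T cells, incubated overnight, then compound plus 0.25 ng/mL TGF-beta1 (stock added) for 5 hr at 37 C. Viability was read in the same wells by CellTiter-Glo luminescence after 30 min at room temperature.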

[7] = qHTS assay to identify small molecule agonists of the TGF-beta/Smad signaling pathway (AID 1346859; active = well fitted activation curve with a large enough effect in the signal ratio in the repeat runs, not every such curve was filed as active; the % refers to the signal ratio; note: series mostly up to about 77 µM)
How it was run: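 After overnight seeding, SBE-bla HEK 293T cells are dosed with compounds in DMSO and kept 5 hr at 37 C, 5% CO2. LiveBLAzer-type FRET substrate is then applied for 2 hr at room temperature.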

[8] = target: Thyrotropin-releasing hormone receptor (Homo sapiens) (UniProt P34981); assay: qHTS assay to identify small molecule antagonists of the thyrotropin-releasing hormone receptor (TRHR) signaling pathway (AID 1346877; active = well fitted inhibition curve with a large enough effect in the repeat runs, not every such curve was filed as active; note: series mostly up to about 51 µM)
Thyrotropin-releasing hormone receptor (Homo sapiens), sequence (P34981 whole entry, looked up): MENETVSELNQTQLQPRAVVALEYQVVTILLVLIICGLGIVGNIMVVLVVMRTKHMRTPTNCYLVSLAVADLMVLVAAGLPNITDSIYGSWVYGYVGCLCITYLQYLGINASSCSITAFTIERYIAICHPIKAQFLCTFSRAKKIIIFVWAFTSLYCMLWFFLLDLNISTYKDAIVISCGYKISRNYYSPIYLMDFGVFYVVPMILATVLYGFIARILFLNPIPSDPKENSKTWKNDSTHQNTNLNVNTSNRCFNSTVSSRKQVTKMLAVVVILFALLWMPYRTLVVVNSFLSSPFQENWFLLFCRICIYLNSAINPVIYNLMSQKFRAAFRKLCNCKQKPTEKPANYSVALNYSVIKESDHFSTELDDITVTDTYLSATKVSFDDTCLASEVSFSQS
How it was run: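 Calcium signal in dye-loaded TRHR/HEK293 cells; compounds added 5 min before TRH (1 nM final); fluorescence monitored 3 min at 1 s steps.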

[9] = target: Thyrotropin-releasing hormone receptor (Homo sapiens) (UniProt P34981); assay: qHTS assay to identify small molecule agonists of the thyrotropin-releasing hormone receptor (TRHR) signaling pathway (AID 1346891; calls by dose curve;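 note: HEK293 cells expressing TRHR with calcium dye readout; series mostly up to about 58 µM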)
How it was run: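 Compounds were tested as agonists at 15 concentrations, in triplicate, on TRHR-Hek293 cells; calcium-sensitive dye fluorescence was recorded for 3 min following addition.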

[10] = qHTS assay to identify small molecule agonists of the TGF-beta/Smad signaling pathway - cell viability counter screen (AID 1346829); note: top concentration of the series differs between compounds; nearly all actives have a fitted effect of over 45% in size
How it was run: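 HEK 293T SBE-bla line, 5 hr compound exposure at 37 C, multiplexed CellTiter-Glo viability read by luminescence.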

| SMILES | Potency [1] | Potency [2] | Potency [3] | Potency [4] | Potency [5] | Potency [6] | Potency [7] | outcome [8] | Potency [9] | Potency [10] |
| --- | --- | --- | --- | --- | --- | --- | --- | --- | --- | --- |
| Nc1ncnc2c1ncn2[C@H]1CC[C@@H](CO)O1 | inactive | inactive | inactive | inactive | inactive | inactive | inactive | inactive | inactive | – |
| C=CCc1ccccc1OCC(O)CNC(C)C (stereo not given) | inactive | inactive | inactive | inactive | – | inactive | inactive | inactive | inactive | inactive |
| N#CCc1ccc(Cl)cc1Cl | inactive | inactive | inactive | inactive | inactive | – | inactive | inactive | inactive | inactive |
| C=C1C[C@@]23CC[C@H]4[C@@](C)(CCC[C@@]4(C)C(=O)O[C@@H]4O[C@H](CO)[C@@H](O)[C@H](O)[C@H]4O)[C@@H]2CC[C@]1(O[C@@H]1O[C@H](CO)[C@@H](O)[C@H](O[C@@H]2O[C@H](CO)[C@@H](O)[C@H](O)[C@H]2O)[C@H]1O[C@@H]1O[C@H](CO)[C@@H](O)[C@H](O)[C@H]1O)C3 | inactive | inactive | inactive | inactive | inactive | – | inactive | inactive | inactive | inactive |
| O=C1Cc2cc(Cl)ccc2N1 | inactive | inactive | inactive | inactive | inactive | – | inactive | inactive | inactive | inactive |
| O=C1NCCN1CCO | inactive | inactive | inactive | inactive | inactive | – | inactive | – | – | inactive |
| O=C(/C=C/c1ccc(O)c(O)c1)O[C@@H]1C[C@@](OC(=O)/C=C/c2ccc(O)c(O)c2)(C(=O)O)C[C@@H](O)[C@@H]1O | inactive | inactive | inactive | inactive | – | inactive | inactive | inactive | inactive | – |
| COc1ccc(OC(=O)N(CC(=O)O)Cc2ccc(OCCc3nc(-c4ccccc4)oc3C)cc2)cc1 | inactive | inactive | inactive | – | inactive | – | – | inactive | inactive | inactive |
| CC(=O)N/N=C/c1ccc([N+](=O)[O-])o1 | inactive | inactive | inactive | inactive | inactive | – | inactive | inactive | inactive | inactive |
| CCC1NC(=O)c2cc(S(N)(=O)=O)c(Cl)cc2N1 (stereo not given) | inactive | inactive | inactive | inactive | inactive | – | inactive | inactive | inactive | – |
| CCCCCCCCOc1ccc(C(=O)O)cc1 | inactive | inactive | 48 µM (active) | – | – | inactive | inactive | inactive | inactive | inactive |
| COc1cc(N)c(Cl)cc1C(=O)NC1CCN(CCCOc2ccc(F)cc2)CC1OC (stereo not given) | inactive | inactive | 29.8 µM (active) | inactive | inactive | – | inactive | inactive | inactive | inactive |
| CNC(=O)c1cnn(-c2nc(N)c3ncn([C@@H]4O[C@H](CO)[C@@H](O)[C@H]4O)c3n2)c1 | inactive | inactive | inactive | – | inactive | inactive | inactive | inactive | inactive | inactive |
| O=C1c2ccccc2C(=O)c2c(O)c(O)cc(O)c21 | 30.6 µM (active) | inactive | inactive | inactive | – | inactive | inactive | inactive | inactive | – |
| O=C(O)CCc1nc(-c2ccccc2)c(-c2ccccc2)o1 | inactive | inactive | inactive | inactive | – | inactive | inactive | inactive | inactive | – |
| COc1cc(C(=O)NCCCCCC(=O)O)cc(OC)c1OC | inactive | inactive | inactive | inactive | inactive | – | inactive | inactive | inactive | inactive |
| CC1(C)S[C@@H]2[C@H](NC(=O)C(c3ccccc3)S(=O)(=O)O)C(=O)N2[C@H]1C(=O)O (stereo not given in full) | inactive | inactive | inactive | – | inactive | – | inactive | inactive | inactive | inactive |
| Clc1ccc(Nc2nnc(Cc3ccncc3)c3ccccc23)cc1 | inactive | inactive | 26.6 µM (active) | – | – | – | inactive | – | – | inactive |
| CCOC(=O)c1ccc(O)c(O)c1 | inactive | inactive | inactive | inactive | – | inactive | inactive | – | – | inactive |
| COc1ncnc(NS(=O)(=O)c2ccc(N)cc2)c1OC | inactive | inactive | inactive | inactive | – | inactive | inactive | inactive | inactive | – |
| c1ccc(C[n+]2cccc3ccccc32)cc1 | inactive | inactive | inactive | inactive | – | inactive | inactive | – | – | – |
| CCC(C)(C)OC | inactive | inactive | inactive | inactive | – | inactive | inactive | inactive | inactive | inactive |
| C[C@@H](CN(C)C)CN1c2ccccc2Sc2ccccc21 | inactive | inactive | 26.6 µM (active) | 18.8 µM (active) | 10.6 µM (active) | – | inactive | – | – | inactive |
| CCOC(C)=O | inactive | inactive | inactive | inactive | inactive | inactive | inactive | inactive | inactive | – |
| CC[N+](CC)(CCNC(=O)C(=O)NCC[N+](CC)(CC)Cc1ccccc1Cl)Cc1ccccc1Cl | inactive | inactive | inactive | inactive | inactive | inactive | inactive | inactive | inactive | – |
| CCC(=O)C1CC(C(C)C)CC=C1C (stereo not given) | inactive | inactive | inactive | inactive | inactive | – | inactive | – | – | inactive |
| CCCCCC[C@@H](O)C/C=C\CCCCCCCC(=O)O | inactive | inactive | inactive | – | – | inactive | inactive | inactive | inactive | inactive |
| C=C(C)CCCC(C)CCO (stereo not given) | inactive | inactive | inactive | inactive | inactive | inactive | inactive | inactive | inactive | – |
| O=C(O)C[C@H](NC(=O)OCc1ccccc1)C(=O)O | inactive | inactive | inactive | inactive | inactive | – | inactive | inactive | inactive | – |

Source: PubChem BioAssay (Tox21)
